These results are taken from PubChem BioAssay (NCI).

SMILES strings stand for the structures. About 83,000 compounds went through this panel and 20% of them were active in at least one assay; those are over-represented in the sample as a whole.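 Interpretation: 100, growth as untreated; towards 0, rising growth inhibition; 0, no net growth; 0 to -100, cell death. Compounds scoring below 10 were considered active.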 Activity calls are given as the source filed them.

The test has as its system HL-60(TB) leukemia. The test is described as follows: NCI-60 one-dose screen, 48 h (100 = growth as untreated, 0 = no growth, -100 = all killed). The following applies: 10 µM unless noted.
In the case of `COc1ccc2c(c1)O/C(=C\c1ccc([N+](=O)[O-])s1)C2=O`, the growth was 7.46% (active). In the case of `Nc1n[nH]c(=S)n1-c1ccc(Cl)cc1`, the growth was 82.6% (inactive). The same measure for `COc1ccc(C(O)c2cc3c(N)c(C(=O)Nc4cccc(Br)c4)sc3nc2C)cc1` (stereo not given): -5.69% (active); for `c1ccc(-c2c(-c3ccccc3)[n+](Cc3ccc4ccccc4c3)c(-c3ccc(-c4nc5ccccc5s4)cc3)n2Cc2ccc3ccccc3c2)cc1`: -57.2% (active); for `CS(=O)(=O)c1ccc(-c2[nH]c3ccc(F)cc3c2/C=N/NC(N)=S)cc1`: -50.2% (active).

`CC(C(=O)O)n1c(O)c(C=Nc2cccnc2)sc1=S` (stereo not given): the growth was 82.3% (inactive). Consider `O=c1c2cc(F)cc(Cl)c2sc2c(Cl)nc3ccccc3c12`, for which the growth was 115% (inactive).

Take `Cc1cnc(C=O)c2cccc([N+](=O)[O-])c12`: the growth is 66.1% (inactive). The same measure for `CC(=O)N1N=C(c2ccc(Nc3nc(Nc4ccc(F)cc4)nc(Nc4ccc(F)cc4)n3)cc2)CC1c1ccc(N(C)C)cc1` (stereo not given): 10% (active); for `CN(C)CCN(Cc1ccccc1)c1ccc2ccccc2n1`: 89.7% (inactive). Regarding `Cn1cc(NC(=O)Nc2cc(C(=O)O)n(C)c2)cc1C(=O)O`, the growth was 90.1% (inactive). Then `COc1ccc2nccc(Cl)c2c1`, with 103% (inactive); and `CC1(C)N=C(N)N=C(N)N1c1ccc(CCCCc2ccccc2)c(Cl)c1`, with -25.5% (active). For `O=C(CNc1ccc(Cl)cc1)Nc1ccc(-c2nc3ccccc3s2)cc1`, the growth was 71% (inactive).

`CCOC(=O)C(C)(c1ccccc1)c1ccccc1`: the growth was 104% (inactive).

With `O=S(=O)(NCCNc1nccc(-c2c(-c3ccc(F)cc3)nc3sccn23)n1)c1ccc2ccccc2c1`, the growth was 88.1% (inactive). The same measure for `COc1ccc(/C(C)=C(\c2ccc(Cl)cc2)c2ccc(OCCN3CCCCC3)cc2)cc1`: 32.8% (inactive). The same measure for `O=C(CBr)c1ccc(OC(=O)c2ccccc2)cc1`: 95.5% (inactive); for `c1ccc(-c2[nH]c3ccccc3c2-c2ccccc2)cc1`: 78.7% (inactive); for `CC(=S)Nc1ccccc1`: 103% (inactive). For `CC1(C)NCCC[C@]2(C)[C@H]3CC=C4[C@@H]5C[C@](C)(COC(=O)c6ccccc6C(=O)O)CC[C@]5(C)CC[C@@]4(C)[C@]3(C)CC[C@@H]12`, the growth was 65.3% (inactive). The same measure for `O=C(O)c1cn(C2CC2)c2cc(N3CCN(Cc4nnc(Nc5ccccc5)o4)CC3)c(F)cc2c1=O`: 91.4% (inactive). The same measure for `CCCCCCCC/C=C\CCCCCCCC(=O)OCCCCCC`: 93.6% (inactive); for `Cc1ccc([P+](Cc2ccccc2)(c2ccccc2)c2ccccc2)cc1`: -36.4% (active). As for `CCN(CC)CCC(CNc1ccnc2cc(Cl)ccc12)c1ccc(O)cc1` (stereo not given), the growth was -1.95% (active). The same measure for `Cn1c(NCCc2ccc(O)c(O)c2)nc2c1c(=O)n(Cc1ccc(Cl)cc1)c(=O)n2C`: 13.2% (inactive); for `CC(=O)c1c(Nc2ccc(F)c(F)c2F)[nH]c2c(F)cc(F)cc2c1=O`: -48% (active). Then `Nc1nc(-c2ccccc2Cl)cc(-c2ccc(Cl)cc2Cl)n1`, with 51.4% (inactive); and `COc1ccc(C2CC(c3ccc4c(c3)OCO4)=NN2C=O)cc1` (stereo not given), with 106% (inactive); and `COc1ccc(C2CC(c3cc(OC)c(OC)c(OC)c3)=NN2C(C)=O)cc1OCC(=O)Nc1nc2ccc(C(F)(F)F)cc2s1` (stereo not given), with 79.1% (inactive). `CC(CC(=O)c1ccccc1)c1ccccc1` (stereo not given): the growth was 102% (inactive). In the case of `Ic1ccc(SSc2ccc(I)cc2)cc1`, the growth was 80.4% (inactive). Then `O=C(NCc1ccc(Cn2c(=O)sn(-c3ccccc3)c2=O)cc1)OCc1ccc2c(Br)cc(Br)c(O)c2n1`, with -41.3% (active). The same measure for `COc1cc(/C=C2\COc3ccc(O)cc3C2=O)cc(OC)c1`: 18.4% (inactive). Regarding `O=C(N/N=C/c1ccccc1Cl)C(=O)Nc1cccc(C(F)(F)F)c1`, the growth was 106% (inactive).

Consider `CN1CCCCC1CCN1c2ccccc2Sc2ccc(Br)cc21` (stereo not given), for which the growth was 34.9% (inactive).

Turning to `COc1cc(C2CC(=O)Nc3n[nH]c(-c4ccccc4)c32)cc(OC)c1OC` (stereo not given), the growth was 39.1% (inactive). Then `C[N+](C)(C)C(=O)c1ccccc1`, with 125% (inactive). Then `NC(=O)N/N=C/c1ccc(Br)o1`, with 95.8% (inactive); and `CC(CCCC(=O)O)c1ccoc1` (stereo not given), with 97.6% (inactive).
